# Reference: the supplement of paper PMC11732987, “Enantioselective OTUD7B fragment discovery through chemoproteomics screening and high-throughput optimisation” (Communications Chemistry, 2025)
# Molecular target: T1, VCPIP1 (UniProt Q96JH7)
# T1 sequence (whole entry): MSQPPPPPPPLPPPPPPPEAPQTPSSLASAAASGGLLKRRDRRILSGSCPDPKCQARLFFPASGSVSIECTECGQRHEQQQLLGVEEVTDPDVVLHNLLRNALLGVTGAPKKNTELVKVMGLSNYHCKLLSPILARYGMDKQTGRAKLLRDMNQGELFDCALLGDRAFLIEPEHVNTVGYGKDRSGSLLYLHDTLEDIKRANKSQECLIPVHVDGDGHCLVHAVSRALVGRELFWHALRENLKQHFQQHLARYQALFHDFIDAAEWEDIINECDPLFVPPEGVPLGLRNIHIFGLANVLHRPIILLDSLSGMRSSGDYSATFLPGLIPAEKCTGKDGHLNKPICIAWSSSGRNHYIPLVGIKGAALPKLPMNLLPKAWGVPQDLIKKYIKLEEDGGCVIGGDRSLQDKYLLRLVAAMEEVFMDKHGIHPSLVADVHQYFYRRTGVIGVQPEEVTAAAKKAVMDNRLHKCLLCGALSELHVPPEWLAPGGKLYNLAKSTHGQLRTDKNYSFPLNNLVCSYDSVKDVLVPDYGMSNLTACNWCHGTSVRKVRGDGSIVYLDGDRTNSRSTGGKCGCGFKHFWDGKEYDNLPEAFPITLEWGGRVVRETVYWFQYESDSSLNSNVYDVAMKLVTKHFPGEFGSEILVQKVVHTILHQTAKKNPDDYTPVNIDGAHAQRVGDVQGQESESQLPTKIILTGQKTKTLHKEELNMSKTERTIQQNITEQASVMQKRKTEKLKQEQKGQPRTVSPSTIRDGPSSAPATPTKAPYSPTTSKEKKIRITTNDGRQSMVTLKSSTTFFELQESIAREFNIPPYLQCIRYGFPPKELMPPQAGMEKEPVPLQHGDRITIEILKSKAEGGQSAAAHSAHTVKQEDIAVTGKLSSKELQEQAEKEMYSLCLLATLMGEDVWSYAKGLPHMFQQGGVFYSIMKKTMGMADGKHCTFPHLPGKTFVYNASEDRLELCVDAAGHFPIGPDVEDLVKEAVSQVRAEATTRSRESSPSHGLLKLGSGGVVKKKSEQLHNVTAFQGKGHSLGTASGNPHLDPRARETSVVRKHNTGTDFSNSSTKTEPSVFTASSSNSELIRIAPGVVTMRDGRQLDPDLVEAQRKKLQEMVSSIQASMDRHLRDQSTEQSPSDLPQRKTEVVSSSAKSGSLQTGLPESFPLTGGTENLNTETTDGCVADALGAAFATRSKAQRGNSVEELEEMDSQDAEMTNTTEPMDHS
# Assay: log2 ratio of Biotin-Ahx-Ub-VS probe labelling (fragment/DMSO); higher = less target engagement (more negative = stronger competition), active = hit call of the paper (q ≤ 0.05, log2 ratio ≤ -1)
# Settings: compound concentration: 200 uM; treatment time: 3 h
# Description: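 Competitive ABPP in HEK293T cell lysate. Lysates were treated with each chloroacetamide fragment at 200 µM for 3 h, then with Biotin-Ahx-Ub-VS (0.5 µM, 1 h), NeutrAvidin-enriched and analysed by diaPASEF LC-MS/MS. Protein LFQ was median-normalised; average log2 ratio is fragment/DMSO from an unpaired t-test (n=3 treated, n=44 DMSO). Hits: q ≤ 0.05, log2 ratio ≤ -1, unique peptides ≥ 2.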
row,Compound,log2 ratio of Biotin-Ahx-Ub-VS probe labelling
1,Cc1cnc2[nH]cc(CCNC(=O)CCl)c2c1,-1.05 (active)
2,NS(=O)(=O)c1ccc(Cl)c(NC(=O)CCl)c1,-2.53 (active)
3,Cc1nc(CNC(=O)CCl)c2ccccn12.Cl,-0.406 (inactive)
4,Cc1nc(-c2cccc(NC(=O)CCl)c2)cs1,-1.87 (active)
5,O=C(CCl)NC1(c2ccc3c(c2)OCCO3)CCCC1,-0.7 (inactive)
6,CCC(NC(=O)CCl)c1ccc(Cl)cc1 (stereo not given),-0.836 (inactive)
7,O=C(CCl)Nc1cc2c(cc1Cl)OCCO2,-0.947 (inactive)
8,Cc1n[nH]c2c1CN(C(=O)CCl)CC2,-1.02 (active)
9,CNC(=O)Cn1cc(NC(=O)CCl)cn1,-0.495 (inactive)
10,CN(CCc1ncc(Br)cn1)C(=O)CCl.Cl,-2.5 (active)
11,Cc1ncsc1CCNC(=O)CCl,0.0583 (inactive)
12,O=C(CCl)N1CCC(C(O)c2ccc(F)cc2)CC1 (stereo not given),-0.764 (inactive)
13,Cl.O=C(CCl)NCc1cc2c(nc1O)CCCC2,-1.56 (active)
14,C[C@H]1CN(C(=O)CCl)CCN1C(=O)c1cnn(C)c1.Cl,-0.157 (inactive)
15,CN(C)C(=O)c1ccc(NC(=O)CCl)cc1,-0.601 (inactive)
16,CN(C)S(=O)(=O)c1ccccc1CNC(=O)CCl,-1.15 (active)
17,Cl.O=C(CCl)N1CCN(Cc2ccccc2)CC1,-0.476 (inactive)
18,CC(NC(=O)CCl)c1cccc2ccccc12 (stereo not given),-1.05 (active)
19,O=C(CCl)N1CCCCC12CCOCC2,-0.562 (inactive)
20,O=C(CCl)Nc1cc(Cl)ccc1C(=O)O,-0.241 (inactive)

row,Compound,log2 ratio of Biotin-Ahx-Ub-VS probe labelling
1,CC(NC(=O)CCl)c1cccc(Cl)c1 (stereo not given),-1.59 (active)
2,O=C(CCl)NCCc1ccc2c(c1)OCCO2,-2.55 (active)
3,CNC(=O)C1(NC(=O)CCl)CCCCC1,-0.262 (inactive)
4,Cc1cccc(NC(=O)[C@@H]2CCCN2C(=O)CCl)n1,-0.551 (inactive)
5,O=C(CCl)Nc1cccc2ncccc12,-0.848 (inactive)
6,O=C(CCl)NCc1ccc(N2CCOCC2)nc1,-2 (active)
7,N#Cc1ccc(Cl)cc1NC(=O)CCl,-1.7 (active)
8,Cc1cccc(N(CCC#N)C(=O)CCl)c1C,-2.23 (active)
9,Cl.Cn1c(CNC(=O)CCl)nc2cccnc21,-0.977 (inactive)
10,Cc1cccc(N2CCC(NC(=O)CCl)C2=O)c1 (stereo not given),-1.91 (active)
11,O=C(CCl)N1CCOC2(CCC2)CC1,-0.287 (inactive)
12,Cl.O=C(CCl)N1CC(c2ccc(Br)cn2)C1,-1.3 (active)
13,COc1ccc(Cl)cc1NC(=O)CCl,-1.52 (active)
14,O=C(CCl)Nc1ccc2c(c1)OC(F)(F)O2,-1.43 (active)
15,Cc1ccc(C)c(NC(=O)CCl)c1,-1.52 (active)
16,Cc1nc(CC2CCN(C(=O)CCl)CC2)no1,-0.733 (inactive)
17,O=C(CCl)NC1CCS(=O)(=O)c2ccccc21 (stereo not given),-1.22 (active)
18,Cc1cccc2nc(CCNC(=O)CCl)cn12.Cl,-1.77 (active)
19,C/C(=C\CNC(=O)CCl)c1cnn(C)c1.Cl,-1.53 (active)
20,Cc1cccn2cc(CCNC(=O)CCl)nc12.Cl,-1.07 (active)
